# Experimental data published in PubChem BioAssay (NCATS).
# Results filed as inconclusive are left out. Where a call stands in place of a potency, no number is given. Active and inactive are the calls of the source. Unless noted, calls follow the shape of the full dose curve.
# How the values were obtained:
# [1] = qHTS for Inhibitors of the Functional Ribonucleoprotein Complex (vRNP) of Lassa (LASV) Arenavirus: LASV Primary Screen - GLuc reporter signal (AID 1347082; calls by dose curve; tested in HEK293 reporter line; also: nearly all actives have a fitted effect of over 60% in size; also: potency is read from the fitted curve at half-maximal effect)
# [2] = qHTS for Inhibitors of the Functional Ribonucleoprotein Complex (vRNP) of Lassa (LASV) Arenavirus: Viability assay - alamar blue signal for LASV Primary Screen (AID 1347083; calls by dose curve; tested in HEK293 reporter line; also: nearly all actives have a fitted effect of over 80% in size; also: potency is read from the fitted curve at half-maximal effect)
# [3] = qHTS for Inhibitors of the Functional Ribonucleoprotein Complex (vRNP) of Lymphocytic Choriomeningitis Arenaviruses (LCMV): Viability assay - alamar blue signal for LCMV Primary Screen (AID 1347085; calls by dose curve; tested in HEK293 reporter line; also: nearly all actives have a fitted effect of over 80% in size; also: potency is read from the fitted curve at half-maximal effect)
# [4] = Cytotoxicity counterscreen for inhibitors of SARS-CoV-2 cell entry (AID 1645845); also: nearly all actives have a fitted effect of over 50% in size
# In short: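 ATP-content luminescence (ATPLite 1step, 15 min RT) read after 48 h compound exposure of Expi293F cells stably expressing human ACE2; normalized to cells-only wells and media-only wells.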
# [5] = Primary qHTS to identify inhibitors of SARS-CoV-2 cell entry (AID 1645846); settings: activity change, negative = inhibition: at 57.1 µM (top of the series) unless noted; also: nearly all actives have a fitted effect of over 45% in size; also: potency is read from the fitted curve at half-maximal effect
# In short: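 Luminescence readout (Bright-Glo luciferase) 48 h after pseudoparticle addition. HEK293-ACE2 cells, 1500/well; compound pre-incubation 1 h; Normalized to spike PP and bald PP.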
# [6] = target: Alpha-galactosidase (Coffea arabica) (UniProt Q42656); test: Counterscreen for Glucocerebrosidase Inhibitors: qHTS Assay for Coffee Bean alpha-Galactosidase at pH 4.5 (AID 957; active = well fitted curve in the direction sought with a large enough effect; an effect the other way counts as inactive or inconclusive)
# Sequence of Alpha-galactosidase (Coffea arabica) (Q42656 whole entry, looked up): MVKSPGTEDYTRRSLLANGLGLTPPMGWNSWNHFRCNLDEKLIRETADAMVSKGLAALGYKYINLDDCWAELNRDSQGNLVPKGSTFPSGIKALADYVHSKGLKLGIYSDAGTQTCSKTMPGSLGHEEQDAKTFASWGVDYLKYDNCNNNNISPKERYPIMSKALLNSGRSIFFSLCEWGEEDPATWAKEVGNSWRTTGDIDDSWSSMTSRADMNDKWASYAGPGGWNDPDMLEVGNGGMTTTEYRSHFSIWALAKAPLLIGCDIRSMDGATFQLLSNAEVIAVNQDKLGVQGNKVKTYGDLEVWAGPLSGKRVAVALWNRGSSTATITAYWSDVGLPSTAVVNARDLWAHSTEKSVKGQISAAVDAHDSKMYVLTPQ
# In short: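 Fluorogenic read-out: 4-methylumbelliferone at Ex 365/Em 440 nm after NaOH/glycine stop (pH 10). Enzyme 2 nM, 4-MU-alpha-galactoside 80 uM, citrate buffer pH 4.5, 20 min RT; normalized to no-enzyme and enzyme controls.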
# [7] = target: Alpha-galactosidase (Coffea arabica) (UniProt Q42656); test: Counterscreen for Glucocerebrosidase Inhibitors: qHTS Assay for Coffee Bean alpha-Galactosidase at pH 5.9 (AID 998; active = well fitted curve in the direction sought with a large enough effect; an effect the other way counts as inactive or inconclusive)
# In short: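 Fluorogenic 4-MU substrate hydrolysis, 80 uM substrate and 2 nM coffee bean alpha-galactosidase, pH 5.9 citrate buffer, 20 min at room temperature, then NaOH/glycine stop. Titration 0.7 nM–77 uM, normalized to no-enzyme and enzyme controls, AC50 via Hill equation.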
# [8] = target: Nucleoprotein (Lymphocytic choriomeningitis virus (strain Armstrong)) (UniProt P09992); test: qHTS for Inhibitors of the Functional Ribonucleoprotein Complex (vRNP) of Lymphocytic Choriomeningitis Arenaviruses (LCMV): LCMV Primary Screen - GLuc reporter signal (AID 1347086); also: nearly all actives have a fitted effect of over 70% in size
# Sequence of Nucleoprotein (Lymphocytic choriomeningitis virus (strain Armstrong)) (P09992 whole entry, looked up): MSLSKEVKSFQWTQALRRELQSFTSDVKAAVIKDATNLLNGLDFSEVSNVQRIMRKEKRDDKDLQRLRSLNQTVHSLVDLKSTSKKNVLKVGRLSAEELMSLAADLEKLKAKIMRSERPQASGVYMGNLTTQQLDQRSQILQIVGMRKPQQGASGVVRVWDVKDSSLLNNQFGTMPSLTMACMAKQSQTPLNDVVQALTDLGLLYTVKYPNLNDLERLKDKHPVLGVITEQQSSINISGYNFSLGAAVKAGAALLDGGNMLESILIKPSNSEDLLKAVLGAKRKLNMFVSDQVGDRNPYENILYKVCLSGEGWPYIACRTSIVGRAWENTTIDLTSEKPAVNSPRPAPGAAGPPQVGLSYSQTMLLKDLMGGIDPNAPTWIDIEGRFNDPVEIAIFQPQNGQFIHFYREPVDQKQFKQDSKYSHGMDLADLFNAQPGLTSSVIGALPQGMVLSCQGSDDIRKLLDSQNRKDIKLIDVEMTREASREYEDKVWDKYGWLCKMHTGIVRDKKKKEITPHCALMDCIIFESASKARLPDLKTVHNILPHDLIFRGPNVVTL
# [9] = qHTS profiling of the MIPE4 collection as inhibitors of Plasmodium falciparum (3D7) proliferation (AID 743344; call rule not given here); settings: P. falciparum 3D7 in erythrocytes, SYBR Green DNA fluorescence, 72 h; at 28.5 µM (top of the series) unless noted
# In short: (§1)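 Parasite DNA was quantified by SYBR Green I fluorescence (ex 485, em 535 nm) after overnight lysis in saponin/Triton buffer at room temperature. Cultures at 0.3% parasitemia and 2.5% hematocrit were first exposed to compound for 72 h at 37 C; signals were normalised to artemisinin (0.29 uM) and vehicle wells.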
# [10] = qHTS profiling of the MIPE4 collection as inhibitors of Plasmodium falciparum (DD2) proliferation (Rep 2) (AID 743346; call rule not given here); settings: P. falciparum Dd2 in erythrocytes, SYBR Green DNA, 72 h; at 28.5 µM (top of the series) unless noted
# In short: as §1
# [11] = qHTS profiling of the MIPE4 collection as inhibitors of Plasmodium falciparum (HB3) proliferation (AID 743347; call rule not given here); settings: P. falciparum HB3 in erythrocytes, SYBR Green DNA, 72 h; at 28.5 µM (top of the series) unless noted
# In short: as §1
# [12] = target: Cytochrome P450 3A4 (Homo sapiens) (UniProt P08684); test: qHTS Assay for Inhibitors and Substrates of Cytochrome P450 3A4 (AID 884; active = well fitted curve in the direction sought with a large enough effect; an effect the other way counts as inactive or inconclusive; also: potency is read from the fitted curve at half-maximal effect; nearly all actives have a fitted effect of over 50% in size)
# Sequence of Cytochrome P450 3A4 (Homo sapiens) (P08684 whole entry, looked up): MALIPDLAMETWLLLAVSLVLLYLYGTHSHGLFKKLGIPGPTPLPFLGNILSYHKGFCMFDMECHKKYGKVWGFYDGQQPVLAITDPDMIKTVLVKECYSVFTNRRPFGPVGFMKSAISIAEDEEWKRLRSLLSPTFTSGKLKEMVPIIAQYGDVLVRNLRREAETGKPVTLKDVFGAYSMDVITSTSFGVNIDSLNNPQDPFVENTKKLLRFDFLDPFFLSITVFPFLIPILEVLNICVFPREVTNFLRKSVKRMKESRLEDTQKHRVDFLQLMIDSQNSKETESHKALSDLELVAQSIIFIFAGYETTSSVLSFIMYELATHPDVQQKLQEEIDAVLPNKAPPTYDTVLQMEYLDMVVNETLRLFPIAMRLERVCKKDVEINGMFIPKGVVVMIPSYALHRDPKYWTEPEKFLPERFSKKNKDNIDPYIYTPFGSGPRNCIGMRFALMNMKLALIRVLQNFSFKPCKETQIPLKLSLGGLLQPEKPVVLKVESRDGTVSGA
# In short: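 Luminescent readout of luciferin produced by CYP3A4 (20 nM) dealkylation of Luciferin-PPXE, 25 uM (its KM). NADPH-driven reaction ran 60 min at RT after 10 min compound preincubation; data scaled to 57 uM ketoconazole as 100% inhibition.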
# [13] = target: Cytochrome P450 3A4 (Homo sapiens) (UniProt P08684); test: qHTS Assay for Activators of Cytochrome P450 3A4 (AID 885; active = well fitted curve in the direction sought with a large enough effect; an effect the other way counts as inactive or inconclusive; also: nearly all actives have a fitted effect of over 65% in size)
# In short: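 Human CYP3A4 dealkylates Luciferin-PPXE to luciferin, which luciferase detection converts to light. Substrate was at its KM (25uM), buffer 200mM KPO4, reaction 60 min at RT.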
# [14] = qHTS profiling of the MIPE4 collection as inhibitors of Plasmodium falciparum (DD2) proliferation (AID 743345; call rule not given here); settings: P. falciparum Dd2 in erythrocytes, SYBR Green DNA, 72 h; at 28.5 µM (top of the series) unless noted
# In short: as §1
# [15] = Inducers of the Endoplasmic Reticulum Stress Response (ERSR) in human glioma: Validation (AID 504836; active = well fitted curve in the direction sought with a large enough effect; an effect the other way counts as inactive or inconclusive)
# In short: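 ERSR induction read as luciferase luminescence (Bright-Glo, 10 min at room temperature) in stably transfected human U87-MG glioma cells exposed to compounds for 16 h, using GRP78 as sensor.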
# [16] = Confirmatory qHTS for VERO E6 Cytotoxicity Assay: Counterscreen for SARS-CoV-2 CPE Assay (AID 1508605); also: potency is read from the fitted curve at half-maximal effect; nearly all actives have a fitted effect of over 60% in size
# [17] = target: Cytochrome P450 2C9 (Homo sapiens) (UniProt P11712); test: qHTS Assay for Inhibitors and Substrates of Cytochrome P450 2C9 (AID 883; active = well fitted curve in the direction sought with a large enough effect; an effect the other way counts as inactive or inconclusive; also: potency is read from the fitted curve at half-maximal effect; nearly all actives have a fitted effect of over 60% in size)
# Sequence of Cytochrome P450 2C9 (Homo sapiens) (P11712 whole entry, looked up): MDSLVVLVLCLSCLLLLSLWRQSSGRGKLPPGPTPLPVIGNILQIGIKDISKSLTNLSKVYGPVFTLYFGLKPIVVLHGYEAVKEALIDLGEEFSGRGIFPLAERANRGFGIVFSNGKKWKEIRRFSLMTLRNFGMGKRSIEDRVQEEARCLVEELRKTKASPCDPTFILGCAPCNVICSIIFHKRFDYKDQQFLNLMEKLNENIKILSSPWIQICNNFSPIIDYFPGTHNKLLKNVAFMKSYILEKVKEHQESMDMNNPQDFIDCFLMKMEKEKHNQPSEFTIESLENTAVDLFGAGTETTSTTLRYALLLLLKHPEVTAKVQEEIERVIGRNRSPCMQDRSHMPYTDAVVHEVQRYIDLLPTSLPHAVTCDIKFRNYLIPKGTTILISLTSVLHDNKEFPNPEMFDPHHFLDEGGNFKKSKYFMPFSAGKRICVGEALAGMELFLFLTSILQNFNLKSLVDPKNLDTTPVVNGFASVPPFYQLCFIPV
# In short: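 Turnover of Luciferin-H (100uM, KM) by 10nM human CYP2C9 was measured over 60 min at 37C with NADPH regeneration; inhibitors and some substrates reduce luminescence. Data normalized to sulphaphenazole 57uM.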
# [18] = target: Cytochrome P450 2D6 (Homo sapiens) (UniProt P10635); test: qHTS Assay for Inhibitors and Substrates of Cytochrome P450 2D6 (AID 891; active = well fitted curve in the direction sought with a large enough effect; an effect the other way counts as inactive or inconclusive; also: potency is read from the fitted curve at half-maximal effect; nearly all actives have a fitted effect of over 60% in size)
# Sequence of Cytochrome P450 2D6 (Homo sapiens) (P10635 whole entry, looked up): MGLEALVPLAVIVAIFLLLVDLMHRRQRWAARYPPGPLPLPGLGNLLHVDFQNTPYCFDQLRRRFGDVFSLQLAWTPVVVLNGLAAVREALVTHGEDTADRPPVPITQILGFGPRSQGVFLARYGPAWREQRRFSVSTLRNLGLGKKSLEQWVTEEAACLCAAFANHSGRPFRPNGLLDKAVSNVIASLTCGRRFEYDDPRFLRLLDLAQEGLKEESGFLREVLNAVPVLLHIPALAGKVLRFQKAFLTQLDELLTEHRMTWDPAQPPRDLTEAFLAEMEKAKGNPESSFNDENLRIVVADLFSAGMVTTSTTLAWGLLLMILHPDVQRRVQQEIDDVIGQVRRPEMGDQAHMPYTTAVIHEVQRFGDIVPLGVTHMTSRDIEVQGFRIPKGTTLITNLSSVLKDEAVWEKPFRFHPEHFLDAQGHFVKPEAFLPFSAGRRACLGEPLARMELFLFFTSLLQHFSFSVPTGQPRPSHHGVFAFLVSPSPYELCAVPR
# In short: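 Luminescent read-out of luciferin formed by 5 nM human CYP2D6 demethylating 30 uM Luciferin-ME EGE (Km level) over 60 min at room temperature after NADPH regeneration addition. Data normalized to full inhibition by 1.43 uM quinidine.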
# [19] = target: Cytochrome P450 2C19 (Homo sapiens) (UniProt P33261); test: qHTS Assay for Inhibitors and Substrates of Cytochrome P450 2C19 (AID 899; active = well fitted curve in the direction sought with a large enough effect; an effect the other way counts as inactive or inconclusive)
# Sequence of Cytochrome P450 2C19 (Homo sapiens) (P33261 whole entry, looked up): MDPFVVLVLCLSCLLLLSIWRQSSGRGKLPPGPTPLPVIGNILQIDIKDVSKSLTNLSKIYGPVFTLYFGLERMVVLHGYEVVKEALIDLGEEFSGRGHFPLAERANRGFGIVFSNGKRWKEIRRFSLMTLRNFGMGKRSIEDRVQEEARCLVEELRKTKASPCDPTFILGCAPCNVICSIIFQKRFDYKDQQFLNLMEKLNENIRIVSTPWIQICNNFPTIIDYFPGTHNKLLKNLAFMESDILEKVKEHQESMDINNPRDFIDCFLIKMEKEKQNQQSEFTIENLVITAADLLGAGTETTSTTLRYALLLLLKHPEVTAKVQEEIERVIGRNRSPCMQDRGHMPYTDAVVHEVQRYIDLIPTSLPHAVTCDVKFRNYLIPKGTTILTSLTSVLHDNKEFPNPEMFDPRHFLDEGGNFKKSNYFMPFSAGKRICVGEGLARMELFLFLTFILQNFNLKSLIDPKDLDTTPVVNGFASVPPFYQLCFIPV
# In short: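 Reactions contain 5nM enzyme, 10uM Luciferin-H EGE (KM) and 50mM KPO4; compound preincubates 10 min at 37C, NADPH regeneration starts turnover for 60 min. Luminescence after detection reagent gives activity.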
# [20] = Primary qHTS for Huh7 cytotoxicity: counterscreen for inhibitors of MERS-S pseudotyped particle cell entry (AID 1479147); settings: outcome: dose series up to 57.1 µM unless noted
# [21] = Primary qHTS for inhibitors of MERS-S pseudo-typed particle cell entry (AID 1479149); also: nearly all actives have a fitted effect of over 60% in size
# [22] = Primary qHTS for Vero E6 cytotoxicity: counterscreen for inhibitors of SARS-S pseudo-typed particle cell entry (AID 1479150); settings: outcome: dose series up to 57.1 µM unless noted
# [23] = VSVG counterscreen qHTS to identify inhibitors of SARS-CoV-2 cell entry (AID 1645847); also: potency is read from the fitted curve at half-maximal effect; nearly all actives have a fitted effect of over 65% in size
# In short: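 HEK293-ACE2 cells (Expi293F stably expressing human ACE2) were pretreated with compound for 1 h at 37 °C, then infected with MLV-based VSV-G pseudotyped particles for 48 h. Luciferase luminescence was normalized to VSV-G PP and bald PP wells.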
compound,measurement,setting,value
N#Cc1cc(NC(=O)Nc2nnc(-c3ccncc3)s2)ccc1-c1cn[nH]c1,Potency,[1],inactive
same,Potency,[2],inactive
same,Potency,[3],6.85 µM (active)
same,Potency,[4],inactive
same,Potency,[5],inactive
NCCCCC(=O)O,outcome,[6],inactive
same,outcome,[7],inactive
same,Potency,[1],inactive
same,Potency,[2],inactive
same,Potency,[3],inactive
same,Potency,[8],inactive
CC(C)Cc1ccc([C@H](C)C(=O)O)cc1,outcome,[6],inactive
same,outcome,[7],inactive
same,Potency,[1],inactive
same,Potency,[2],inactive
same,Potency,[3],inactive
same,Potency,[8],inactive
COc1ccc(-c2oc3c(CC=C(C)C)c(O)cc(O)c3c(=O)c2O)cc1,Potency,[1],inactive
same,Potency,[2],38.5 µM (active)
same,Potency,[3],3.43 µM (active)
same,"activity change, negative = inhibition",[5],-9.03%
NC(=O)c1noc([C@H](CCCC2CCCCC2)CC(=O)NO)n1,Potency,[1],inactive
same,Potency,[2],inactive
same,Potency,[3],inactive
same,Potency,[4],inactive
same,"activity change, negative = inhibition",[5],-13.6%
CON=C(C(=O)N[C@@H]1C(=O)N2C(C(=O)O)=C(Cn3ccc(=N)n3CCO)CS[C@H]12)c1csc(N)n1,"parasite growth, % of DMSO control",[9],60.9%
same,"parasite growth, % of control (lower = inhibition)",[10],92%
same,"growth, % of control",[11],99.1%
same,Potency,[1],inactive
same,Potency,[2],inactive
same,Potency,[3],inactive
same,Potency,[8],inactive
O=Nc1c(-c2c(O)[nH]c3cc(Br)ccc23)[nH]c2ccccc12,outcome,[6],inactive
same,Potency,[1],inactive
same,Potency,[2],15.8 µM (active)
same,Potency,[3],inactive
same,Potency,[8],inactive
CCS(=O)(=O)Nc1ccc2[nH]c(O)c(C(=Nc3ccc(CN4CCCCC4)cc3)c3ccccc3)c2c1,Potency,[1],9.68 µM (active)
same,Potency,[2],2.17 µM (active)
same,Potency,[3],0.968 µM (active)
same,Potency,[5],2.82 µM (active)
CC(C)n1cnc2c(NCCCCCCNC(=O)OC(C)(C)C)nc(NCCO)nc21,Potency,[1],inactive
same,Potency,[2],inactive
same,Potency,[3],inactive
same,Potency,[5],28.2 µM (active)
NC[C@H]1O[C@H](O[C@@H]2[C@@H](O)[C@@H](O[C@H]3O[C@H](CO)[C@@H](O)[C@H](N)[C@@H]3O)[C@H](N)C[C@@H]2N)[C@H](O)[C@@H](O)[C@H]1O,Potency,[1],inactive
same,Potency,[2],inactive
same,Potency,[3],inactive
same,Potency,[4],inactive
same,"activity change, negative = inhibition",[5],-26.9%
O=c1cc(-c2ccc(O)c(O)c2)oc2cc(O)cc(O)c12,Potency,[12],15.8 µM (active)
same,Potency,[13],inactive
same,"parasite growth remaining, % of DMSO control (lower = more inhibition)",[14],89.2%
same,Potency,[1],inactive
same,Potency,[2],inactive
same,Potency,[3],inactive
same,Potency,[8],inactive
CC(C)n1nc(-c2ccc3oc(N)nc3c2)c2c(N)ncnc21,Potency,[1],0.0024 µM (active)
same,Potency,[2],0.0019 µM (active)
same,Potency,[3],0.0031 µM (active)
same,"activity change, negative = inhibition",[5],-61%
C=CCNc1ncnc2ccc(Br)cc12,outcome,[15],inactive
same,Potency,[1],inactive
same,Potency,[2],inactive
same,Potency,[3],inactive
C=C1C[C@@]2(O)O[C@@]3(C[C@H]2C(C)C)[C@H](C)CC[C@H]13,"parasite growth, % of DMSO control",[9],70.7%
same,"parasite growth, % of control (lower = inhibition)",[10],48.2%
same,"growth, % of control",[11],68.4%
same,Potency,[1],inactive
same,Potency,[2],inactive
same,Potency,[3],inactive
same,Potency,[8],inactive
Cc1cc(NC(=O)Nc2ccc3c(ccn3C)c2)sn1,outcome,[6],inactive
same,outcome,[7],inactive
same,Potency,[1],inactive
same,Potency,[2],inactive
same,Potency,[3],inactive
same,Potency,[8],inactive
COc1cc(C[C@@H](CO)[C@H](CO)Cc2ccc(O)c(OC)c2)ccc1O,Potency,[1],inactive
same,Potency,[2],1.72 µM (active)
same,Potency,[3],2.73 µM (active)
same,Potency,[4],inactive
O=c1c2ccccc2oc2ccccc12,Potency,[12],12.6 µM (active)
same,Potency,[13],inactive
same,Potency,[1],inactive
same,Potency,[2],inactive
same,Potency,[3],inactive
same,Potency,[8],inactive
Cc1c(CCOc2ccc(C(=O)O)cc2)c2cc(Cl)ccc2n1C(c1ccccc1)c1ccccc1,Potency,[1],inactive
same,Potency,[2],inactive
same,Potency,[3],inactive
same,Potency,[16],12.6 µM (active)
same,Potency,[4],inactive
same,"activity change, negative = inhibition",[5],-34.5%
COc1cc(NC(=O)c2ccc(-c3ccc(Cl)cc3)o2)cc(OC)c1,Potency,[1],34.3 µM (active)
same,Potency,[2],15.3 µM (active)
same,Potency,[3],21.7 µM (active)
same,Potency,[4],inactive
same,"activity change, negative = inhibition",[5],-4.11%
COc1c2ccoc2cc2oc(=O)ccc12,Potency,[17],5.01 µM (active)
same,Potency,[12],10 µM (active)
same,Potency,[13],inactive
same,Potency,[18],2 µM (active)
same,Potency,[19],3.16 µM (active)
same,Potency,[1],inactive
same,Potency,[2],inactive
same,Potency,[3],inactive
same,Potency,[8],inactive
CC[C@@]1(O)C[C@H](O[C@H]2C[C@H](N(C)C)[C@H](O[C@H]3C[C@H](O)[C@H](O[C@H]4CCC(=O)[C@H](C)O4)[C@H](C)O3)[C@H](C)O2)c2c(cc3c(c2O)C(=O)c2c(O)cccc2C3=O)[C@@H]1C(=O)OC,Potency,[1],inactive
same,Potency,[2],0.344 µM (active)
same,Potency,[3],0.344 µM (active)
same,outcome,[20],inactive
same,Potency,[21],inactive
same,outcome,[22],inactive
same,Potency,[4],inactive
same,Potency,[23],3.04 µM (active)
NC[C@@H]1O[C@H](C23CC4CC(CC(C4)C2)C3)Cc2c1ccc(O)c2O,outcome,[7],inactive
same,outcome,[15],inactive
same,Potency,[1],inactive
same,Potency,[2],inactive
same,Potency,[3],inactive
CC1=C(C(=O)Nc2cc3cn[nH]c3cc2F)C(c2ccc(Cl)cc2F)N=C(c2ccnc(Cl)c2)N1 (stereo unspecified),Potency,[1],inactive
same,Potency,[2],inactive
same,Potency,[3],inactive
same,Potency,[4],inactive
